In publication PMC4336329 (PLoS ONE, 2015):
In all, about 310,000 compounds went through this assay and about 14,000 (4.5%) showed an effect of 50% or more. Effects have a minus sign here. The full list was thinned out, with strong results kept by preference.

molecular target: human ether-à-go-go-related gene (hERG) potassium channel (human, UniProt Q12809); experiment: primary screen, population patch clamp on CHO cells stably expressing hERG; higher = less effect of the substance
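Also: peak tail current of the secondary pulse compared with the same well before compound.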

Sequence of human ether-à-go-go-related gene (hERG) potassium channel (Q12809 whole entry, looked up): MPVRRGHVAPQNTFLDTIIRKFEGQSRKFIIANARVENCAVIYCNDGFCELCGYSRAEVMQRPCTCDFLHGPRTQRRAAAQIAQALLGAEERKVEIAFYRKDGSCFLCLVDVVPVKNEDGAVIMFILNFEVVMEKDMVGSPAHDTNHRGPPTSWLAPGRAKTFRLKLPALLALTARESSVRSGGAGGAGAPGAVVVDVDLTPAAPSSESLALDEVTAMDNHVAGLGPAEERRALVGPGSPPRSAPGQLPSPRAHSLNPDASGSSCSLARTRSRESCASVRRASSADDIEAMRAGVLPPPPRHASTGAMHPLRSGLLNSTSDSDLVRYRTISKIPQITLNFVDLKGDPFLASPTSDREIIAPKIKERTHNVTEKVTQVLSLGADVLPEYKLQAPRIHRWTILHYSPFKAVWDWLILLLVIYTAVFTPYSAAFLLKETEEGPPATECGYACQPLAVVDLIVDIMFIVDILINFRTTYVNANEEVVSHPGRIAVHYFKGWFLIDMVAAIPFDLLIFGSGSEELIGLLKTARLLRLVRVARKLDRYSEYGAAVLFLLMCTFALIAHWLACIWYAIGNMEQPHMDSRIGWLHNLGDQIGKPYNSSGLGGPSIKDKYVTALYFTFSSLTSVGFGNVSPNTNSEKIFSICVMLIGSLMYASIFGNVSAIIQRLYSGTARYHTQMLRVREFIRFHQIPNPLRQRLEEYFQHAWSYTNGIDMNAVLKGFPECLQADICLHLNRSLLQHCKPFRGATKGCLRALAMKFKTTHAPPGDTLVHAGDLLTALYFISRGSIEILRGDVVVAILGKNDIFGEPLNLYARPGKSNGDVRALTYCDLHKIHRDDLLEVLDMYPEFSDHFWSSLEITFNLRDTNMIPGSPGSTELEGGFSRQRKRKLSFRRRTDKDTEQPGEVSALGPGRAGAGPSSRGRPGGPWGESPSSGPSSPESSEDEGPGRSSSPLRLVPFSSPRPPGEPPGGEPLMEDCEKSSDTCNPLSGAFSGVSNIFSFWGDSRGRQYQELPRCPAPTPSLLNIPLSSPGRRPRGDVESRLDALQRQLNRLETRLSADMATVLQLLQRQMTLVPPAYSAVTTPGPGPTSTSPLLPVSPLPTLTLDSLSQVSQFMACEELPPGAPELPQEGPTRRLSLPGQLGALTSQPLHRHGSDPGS

| SMILES | hERG current change (%, negative = inhibition) at 10uM [%] |
| --- | --- |
| Cc1ccc(CN2CC(C(=O)OCc3ccccc3Cl)CC2=O)cc1 (stereo not drawn) | 0.354 |
| O=C(COC(=O)c1ccccc1[N+](=O)[O-])NNC(=O)c1cccs1 | -15.7 |
| Cc1ccc(NC(=O)CCC(=O)c2cccs2)cc1F | 2.31 |
| O=C(Nc1ccccc1-c1nc2ccccc2[nH]c1=O)c1cccs1 | 2.16 |
| O=C(CCn1nc(-c2ccc(Cl)cc2)ccc1=O)N1CCC2(CC1)OCCO2 | -39.8 |
| COc1cc(NC(=O)CN(C)S(=O)(=O)c2ccc(-c3ccc(=O)[nH]n3)s2)cc(OC)c1 | -5.53 |
| COc1cc(CNC(C)(C)CO)cc(Br)c1OCc1ccccc1.Cl | -17.2 |
| CCOCCCNC(=O)c1ccc(OC)c(OC2CCN(C(C)C)CC2)c1 | 10.7 |
| COCCn1c(SCC(=O)Nc2ccc(C(C)=O)cc2)nc2c([nH]c3ccccc32)c1=O | 1.97 |
| COc1cccc(/C=C2\SC(=O)NC2=O)c1OCc1ccc(C(=O)O)cc1 | 9.69 |
| CCOc1cc(N2CCOCC2)c(OCC)cc1NC(=O)CN1C(=O)NC2(CCCCCCC2)C1=O | -63 |
| CCOc1ccc(-n2cc(-c3ccccc3)c3c(=O)[nH]cnc32)cc1 | 17.2 |
| CCN(CC(=O)Nc1c(F)cccc1F)C(=O)C1CCN(C(=O)c2ccc(F)cc2)CC1 | 4.59 |
| COc1ccc(S(=O)(=O)NCC(c2ccc(C)cc2)N2CCN(C)CC2)cc1OC (stereo not drawn) | -25.6 |
| COc1ccccc1C1C(C#N)=C(N)Oc2cc(C)n(Cc3ccccn3)c(=O)c21 (stereo not drawn) | -2.81 |
| COc1cc(CNCc2ccccn2)ccc1OCc1cccc(Cl)c1.Cl | -54 |
| CC(C)(C)CN1CCN(CCCc2ccccc2)C(CCO)C1 (stereo not drawn) | -53.7 |
| CCN(Cc1ccccc1OC)CC1CCCN(CCc2cccc(OC)c2)C1 (stereo not drawn) | -43.6 |
| O=c1cc(CN2CCc3ccccc32)c2ccc(O)cc2o1 | -0.218 |
| COc1ccc(C(=O)/C=C/Nc2ccccn2)cc1 | 2.01 |
| COCCn1nnnc1C(C(C)C)N(Cc1cccnc1)Cc1cc2cc(OC)ccc2[nH]c1=O (stereo not drawn) | -29.3 |
| COc1cc(C(=O)N2CCN(c3ccc([N+](=O)[O-])cc3)CC2)ccc1OCc1c(C)noc1C | -60.2 |
| Cc1ccccc1Cn1cc(/C=N/n2cnnc2)c2ccccc21 | 14.8 |

| SMILES | hERG current change (%, negative = inhibition) at 10uM [%] |
| --- | --- |
| CNC(=S)N/N=C/c1cccc(OCc2ccccc2F)c1 | 18.3 |
| O=C(NCCCN1CCOCC1)c1c(O)c2cc(Br)cc(Br)c2[nH]c1=O | -64.6 |
| O=C(Cn1nc(-c2ccccc2)ccc1=O)Nc1ccc(N2CCN(C(=O)c3cccs3)CC2)cc1 | -18.5 |
| C[C@H]1C(=O)N(C)CCN1Cc1cn(C)nc1-c1ccc(Oc2ccccc2)cc1 | -4.92 |
| COc1cc(CNCCCN2CCOCC2)ccc1OCC(=O)NC(C)(C)C.Cl | 21 |
| CCOc1ccccc1/C=C/C(=O)NCC(=O)N1CCC(N(C)C2CCCCC2C)CC1 (stereo not drawn) | -54.7 |
| Cc1noc(/C=C/N(C)C)c1S(=O)(=O)N1CCc2ccccc21 | -18.6 |
| O=C(c1ccccc1F)N1CCN(c2ncccn2)CC1 | 3.24 |
| c1ccc(-c2nnc(SCc3nc4ccccc4[nH]3)n2Cc2ccco2)nc1 | -8.18 |
| COc1ccc([N+](=O)[O-])cc1N/C(=N/S(=O)(=O)c1ccccc1)c1ccccc1 | -57.8 |
| Fc1ccccc1-c1nc2c(s1)CCc1onc(-c3ccc(Br)cc3)c1-2 | 11.4 |
| CCOc1ccc(N2C(=O)CC(N3CCN(c4ccccc4F)CC3)C2=O)cc1 (stereo not drawn) | 6.59 |
| Cc1cc(-c2ccccc2)nc2cc(C(=O)NCc3ccco3)nn12 | -55.9 |
| Cc1ccc(-c2cc(-c3ccc(C)cc3)[n+](-c3ccc(C(=O)O)cc3)c(-c3ccc(C)cc3)c2)cc1.[O-][Cl+3]([O-])([O-])[O-] | 26.5 |
| COC(=O)n1ccc(C(=O)Nc2ccccc2F)n1 | -8.09 |
| COc1ccc(-c2nc(CSCC(=O)NCc3ccc4c(c3)OCO4)c(C)o2)cc1 | -6.05 |
| O=C(CCN1C(=O)C2C3C=CC(C3)C2C1=O)N1CCN(c2cccc(Cl)c2)CC1 (stereo not drawn) | -38.4 |
| COc1ccc(CC(NC(C)=O)C(=O)NC2CCN(C(=O)Nc3ccccc3Cl)CC2)cc1OC (stereo not drawn) | 12.7 |
| COc1ccc(Br)cc1CN1CCN(CCO)CC1 | -0.9 |
| Cc1ccnc(NS(=O)(=O)c2ccccc2)c1 | 15.2 |
| O=C(c1ccc(O)cc1)c1ccc(C(=O)O)c(C(=O)O)c1 | 23.2 |
| O=C(c1cc2nc(-c3ccco3)cc(C(F)(F)F)n2n1)N1CCN(c2ccc(F)cc2)CC1 | -34.5 |
